# From PubChem BioAssay
# Hits are enriched below; roughly 2.6% of the tested compounds scored in any of these assays.
# EWS-Fli inh = EWS/Fli-driven NR0B1 reporter inhibitors, primary screen, A673 cells, NR0B1 luciferase, luminescence, MLPCN library; hit rate 0.67% among 350,000; inhibition, % at 12.6 µM; viability-normalised;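 active means mean inhibition of at least 50% after viability correction, with every replicate also passing that limit; inconclusive means mean reaches 50% but only one of two replicates passes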;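 further: firefly luciferase signal divided by Alamar Blue viability fluorescence both relative to DMSO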
# LGR2 inh = inhibitors of bursicon-induced LGR2 CRE-luciferase signal, primary screen, cell-based, HEK293, CRE-luciferase reporter, bursicon stimulation | inhibition, % at 9.99 µM | bursicon-stimulated, 4 h | hit rate 0.35% among 380,000;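 active means drop in luminescence signal, shown as inhibition above about 50% in the replicate tests, limit read from the data, passing the limit was not always enough; inconclusive means probably only some replicates passing the limit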;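 further: agonist challenge used bursicon conditioned medium at about half maximal strength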
# EBV LMP1 NFkB = EBV LMP1-driven NF-kappaB luciferase reporter inhibitors, primary screen, cell-based, luminescence, single point. AID 504558, 2011. hit rate 0.69% among 350,000. LMP1-induced NF-kappaB luciferase reporter cells. inhibition, % at 12.5 µM; in the data active means inhibition above about 41%; inconclusive means no clear call, values can overlap the other calls;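 further: 0% = neutral control wells and 100% = reference inhibitor control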
# TWEAK-Fn14 inh = inhibitors of TWEAK-Fn14 signaling, primary screen, luciferase reporter cells, uHTS. AID 1159606, 2016. TWEAK-stimulated Fn14 reporter cells, luciferase luminescence, 8 h. inhibition, % at 10 µM. hit rate 2% among 360,000; in the data active means inhibition above about 50%
# TROY signal inh = inhibitors of TROY-driven NF-kB signaling, primary screen, Q293 LMP1-TROYcd cells, NF-kB luciferase, uHTS. hit rate 0.98% among 360,000. Q293 LMP1-TROYcd NF-kB luciferase reporter, 4 h. inhibition, % at 10 µM. AID 1347056, 2019;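 active means compounds whose plate-normalised and pattern-corrected inhibition of the luciferase reporter signal at the single screening dose is 50% or more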
# * = called active by the depositor; ? = inconclusive; nt = no result shown; ! = not confirmed by another sample.
SMILES,EWS-Fli inh,LGR2 inh,EBV LMP1 NFkB,TWEAK-Fn14 inh,TROY signal inh
COCC(C)n1c(-c2ccc3c(c2)NC(=O)CO3)csc1=Nc1ccc(OC(F)F)cc1 (configuration not stated),26,6,16,63*!,52*!
COc1ccccc1C(=O)NC(=S)Nc1ccccc1N1CCCC1,-20,5,0,76*,78*
CCN=C1NC(c2ccc(Cl)cc2)C(C(=O)OC)=C(C)N1Cc1cccc(C(F)(F)F)c1 (configuration not stated),14,12,nt,nt,nt
COc1ccc(N/C=C2\C(=O)CCc3c2oc2cc(Cl)c(O)c(Cl)c32)cc1,17,11,-5,0,55*
CCN(CC)c1ccc(Nc2nc(N3CCOCC3)c3ccccc3n2)cc1,nt,nt,-8,54*,35
Cc1cc(=O)oc(C)c1C(=O)NCCCN1CCN(c2ccc(F)cc2)CC1,nt,nt,12,-4,8
Cc1cc(Nc2cccc([N+](=O)[O-])c2)c2ccccc2n1,18,12,12,-20,2
COc1ccc(C(C)(C)C)cc1NC(=O)CNc1cccc2ccccc12,nt,-7,1,58*,40
Cc1ccccc1N(CC(=O)NCc1ccc2c(c1)OCO2)C(=O)CCC(=O)Nc1ccccn1,nt,nt,-6,0,-9
Cc1ccc2c(c1)/C(=N/O)CCS2,nt,nt,8,65*,-12
Fc1cccc(CN2[C@@H]3CNC[C@H]2C3c2ccc(-c3cccc(F)c3)cc2)c1 (some centres not stated),19,20,nt,nt,nt
O=C(C[C@@H]1CC[C@@H]2[C@H](COC[C@@H](O)CN2Cc2cccc(F)c2)O1)NCc1cccc(F)c1,-1,-11,nt,nt,nt
CCOC(=O)C1=C(N)Oc2cc(C)n(C)c(=O)c2C1c1ccncc1 (configuration not stated),nt,nt,5,-10,9
CN(C)CCN(Cc1ccc(Cl)cc1)c1ccccn1,4,11,52*,-8,-3
CCNc1nc(NCC)n2c(SC(C(=O)Nc3cc(Cl)cc(Cl)c3)c3ccccc3)nnc2n1 (configuration not stated),nt,2,-20,67*,47
O=C(O/N=C\c1ccc(N2CCCCC2)c([N+](=O)[O-])c1)c1c(F)cccc1F,nt,nt,2,78*,nt
COc1ccc(NC(=O)Nc2ccc3c(c2)[C@H]2C[C@@H](CC(=O)NCC4CC4)O[C@@H](CO)[C@H]2O3)cc1,-3,-19,nt,nt,nt
CCC(=O)Nc1ccc2c(c1)C(=O)N(C)C[C@@H](OC)[C@@H](C)CN(Cc1ccccc1F)[C@@H](C)CO2,4,7,nt,nt,nt
CC(C)NC(=O)N(C)C[C@H]1OCCCC[C@@H](C)Oc2ccc(NC(=O)c3ccncc3)cc2C(=O)N([C@H](C)CO)C[C@@H]1C,-8,11,nt,nt,nt
COc1ccc(CNS(=O)(=O)c2cc(Cl)ccc2N2CC[C@@H](O)C2)cc1,55*,-13,nt,nt,nt
COc1ccc(NC(=O)Nc2ccc3c(c2)C(=O)N([C@H](C)CO)C[C@H](C)[C@H](CN(C)S(C)(=O)=O)O3)cc1,0,16,nt,nt,nt
COCC(=O)N1C[C@@H](C)[C@H](OC)CN(C)C(=O)c2cc(NC(=O)Nc3ccccc3)ccc2OC[C@H]1C,-5,13,nt,nt,nt
O=C(N[C@@H]1CC[C@H](CCn2cc(C3(O)CCCC3)nn2)O[C@@H]1CO)C1CCC1,-5,0,nt,nt,nt
COc1ccccc1NC(=O)N1CCCCN2[C@@H](CO)[C@H](c3ccc(-c4cccc(F)c4)cc3)[C@@H]2C1,0,76*,nt,nt,nt
COc1ccc(CN(C)C[C@H]2OCCCC[C@@H](C)Oc3ccc(NC(=O)Nc4c(C)noc4C)cc3C(=O)N([C@H](C)CO)C[C@H]2C)cc1,-12,9,nt,nt,nt
SMILES,EWS-Fli inh,LGR2 inh,EBV LMP1 NFkB,TWEAK-Fn14 inh,TROY signal inh
C[C@@H]1CN([C@H](C)CO)C(=O)c2cccc(NC(=O)C3CC3)c2O[C@H]1CN(C)Cc1ccc(Oc2ccccc2)cc1,14,6,nt,nt,nt
CC(=O)N1c2ccc(S(=O)(=O)NCC3CCC(C(=O)Nc4ncccc4C)CC3)cc2CC1C (configuration not stated),nt,-16,-1,6,-14
Cc1cccnc1NC(=O)Nc1cccc2ccccc12,nt,nt,2,56*,66*
Cc1noc(C)c1S(=O)(=O)Nc1cccc2c1O[C@@H](CN(C)Cc1ccncc1)[C@@H](C)CN([C@H](C)CO)C2=O,-6,-16,nt,nt,nt
Cc1cccc(N2CCN(C(=O)C3CCN(c4ncnc5c4nc4n5CCCCC4)CC3)CC2C)c1 (configuration not stated),nt,5,19,51*,52*
COc1ccc(-c2n[nH]c(C)c2-c2ccc(Cl)cc2)c(O)c1OC,nt,nt,33,55*,42
CN(C)S(=O)(=O)N1CCC(Oc2cccc(C(=O)NCCC3=CCCCC3)c2)CC1,-1,13,12,50*,37
CC(C)(C)C(=O)Nc1nnc(CSCc2ccccc2F)s1,nt,nt,8,73*,30
CCO[C@H]1OC(C(=O)NCc2nc3ccccc3[nH]2)=C[C@@H](c2coc3ccccc3c2=O)[C@@H]1CCCO,-3,nt,nt,nt,nt
O=C1c2cccc3cc([N+](=O)[O-])cc(c23)C(=O)N1CCN1CCCC1,69*,32,74*,-43,-27
COC(=O)c1c(C)[nH]c(C(=O)C(C)OC(=O)C2CC(=O)N(CCc3ccccc3)C2)c1C (configuration not stated),-5,nt,3,9,-7
O=C(N[C@H]1CC[C@H](CCNS(=O)(=O)c2cccc(Cl)c2)O[C@H]1CO)c1ccccc1,1,2,nt,nt,nt
O=C(NCCc1ccc(Cl)cc1)c1ccc2c(c1)OCCO2,-6,58*,6,54*,0
O=C(NNC(=O)c1cc(-c2ccncc2)nc2ccccc12)Nc1ccc(F)cc1,nt,-8,-4,24,15
Cc1cc(N)n2ncc(-c3ccccc3)c2n1,nt,nt,-39,-9,-45
CCOc1ccc(NC(=O)CN(C)C(=O)c2cc(C)on2)cc1OCC,-11,-3,7,7,14
CC(=O)C(=Cc1ccc(-c2ccccc2)cc1)C(=O)c1ccccc1,-7,8,nt,55*,11
CCOC(=O)C1=C(O)/C(=C/c2ccc(CNC(=O)C(=O)Nc3ccc(C)cc3)o2)N=C1C,nt,-32,77*,-6,7
C[C@@H]1CN([C@H](C)CO)C(=O)c2cccc(NC(=O)Nc3ccc(C(F)(F)F)cc3)c2O[C@@H]1CN(C)C(=O)Nc1ccccc1,8,15,nt,nt,nt
CCCNC(=O)Nc1ccc2c(c1)C(=O)N(C)[C@H]1CC[C@@H](CC(=O)NCc3ccccc3)O[C@H]1CO2,2,4,nt,nt,nt
Cc1cccc(NC(=O)CN2C(=O)S/C(=C\c3ccc(O)c([N+](=O)[O-])c3)C2=O)c1,8,-17,2,10,5
COc1cc(/C=N/NC(=Nc2ccc(C)cc2)c2nc3ccccc3s2)ccc1O,nt,nt,18,107*,88*
Cc1ccc2c(c1)CCCN2S(=O)(=O)c1cccc(C(=O)Nc2ccccc2C(=O)O)c1,-27,34,17,10,55*
COc1cc(NC(=O)c2cc3ccccc3cc2O)c(OC)cc1Cl,-10,35,9,67*,45
Cn1cnc([N+](=O)[O-])c1S(=O)(=O)c1cccc(Cl)c1,23,2,-2,18,64*
